Assay results published in PubChem BioAssay (Tox21).
Several values for one entry are separate records, joined by “and”; a condition that tells them apart may be missing. Equal values may be shown once. Results filed as inconclusive are left out. Some structures have more than one record in an assay (separate samples or runs), and their calls can disagree. Activity calls are given as the source filed them. The call rests on the fitted dose curve.

Experiment: p53 small molecule agonists, cell-based qHTS assay with rat liver microsomes (AID 1963578)
Details: HCT-116 p53RE-bla, beta-lactamase ratio, 16 h; series mostly up to 66 µM; activation: at the top concentration
Summary of the method: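 Each plate received p53RE-bla cells, then compound, then rat liver microsomes and NADPH (both 0.5 mg/mL final). Plates were held 16 h at 37 C, and beta-lactamase activity was detected with LiveBLAzer over 2 h.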
On the % scale 0 is the no-effect control and ±100 the full control effect.

Compound | Potency | activation
Nc1ncc([N+](=O)[O-])s1 | inactive | –
Oc1ccccc1-c1ccccc1 | inactive | –
ClCc1ccccc1 | – | 1.03% (inactive)
CCCCC(C#N)(Cn1cncn1)c1ccc(Cl)cc1 (centres undefined) | – | 1.85% (inactive)
Cc1ccccc1N | inactive | –
CCCC1CCCCN1 (centres undefined) | – | 0.487% [at 30.3 µM] (inactive)
ClC(Cl)(Cl)c1ccccc1 | – | 15.6% (inactive)
CCCCCCCCCCCCBr | – | -0.879% (inactive)
c1ccc2c(c1)Oc1ccccc1O2 | inactive | –
Cc1ccc(N)cc1 | inactive | –
O=C(CCl)CCl | inactive | –
Nc1ccc(Cl)cc1 | inactive | –
O=S(=O)(O)C(F)(F)C(F)(F)C(F)(F)C(F)(F)C(F)(F)C(F)(F)F | – | -2.78% (inactive)
CC(Cl)C(=O)O (centres undefined) | – | 0.514% (inactive)
c1ccc2c(c1)oc1ccccc12 | inactive | –
CC[C@H](N)c1ccccc1 | – | 1.41% (inactive)
C=CC(=O)OCCO | inactive | –
C=C(C)[C@@H]1CC=C(C=O)CC1 | – | -0.717% (inactive)
CN(CCO)CCO | – | 3.67% (inactive)

Compound | Potency | activation
COc1ccc(N)cc1 | inactive | –
CCCCCCCCCCOC(=O)c1ccccc1C(=O)OCCCCCCCCCC | – | -3.64% (inactive)
COS(=O)(=O)c1ccc(C)cc1 | – | 2% (inactive)
CC1(C)CC(=O)CC(C)(C)N1[O] | – | 3.95% (inactive)
CCN(CCO)CCO | – | 0.314% (inactive)
O=C(O)c1ccc(=O)[nH]c1 | – | 0.649% [at 30.3 µM] (inactive)
Nc1ccccc1Cl | – | 2.1% (inactive)
O=C1C(Cl)=C(Cl)C(=O)c2ccccc21 | – | -2.55% (inactive)
CCCCCCOC(=O)c1ccccc1C(=O)OCCCCCC | inactive | –
CCCCOCCOC(C)=O | inactive | –
C1CCC2CCCCC2C1 (centres undefined) | – | 0.204% (inactive)
Cc1cc(-c2ccc(N)c(C)c2)ccc1N | inactive | –
CN(C)C(=O)C(c1ccccc1)c1ccccc1 | inactive | –
CC1=C(C(=O)Nc2ccccc2)SCCO1 | inactive | –
Cc1ccccc1CCl | – | -1.59% (inactive)
COC(=O)c1ccccc1N | inactive | –
Cc1ccc(O)c(C)c1 | inactive | –
C#CC(C)(C)NC(=O)c1cc(Cl)cc(Cl)c1 | inactive | –
CCC(C)n1c(=O)[nH]c(C)c(Br)c1=O (centres undefined) | – | 4.28% (inactive)

Experiment: p53 small molecule agonists, cell-based qHTS assay with human liver microsomes: qHTS cell viability counter screen (AID 1963579); further: nearly all actives have a fitted effect of over 45% in size; further: potency means the concentration at half of the fitted maximal effect
Details: p53RE-bla HCT-116 viability, ATP luminescence, 16 h, HLM; series mostly up to 66 µM; activity change, negative = cytotoxicity: at the top concentration
Summary of the method: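 Tox21 library compounds, delivered from DMSO stocks, were tested on p53RE-bla cells together with 0.5 mg/mL human liver microsomes and 0.5 mg/mL NADPH (final) over 16 h at 37 C; CellTiter-Glo luminescence served as the cytotoxicity measure.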

Compound | Potency | activity change, negative = cytotoxicity
Nc1ncc([N+](=O)[O-])s1 | inactive | –
Oc1ccccc1-c1ccccc1 | inactive | –
ClCc1ccccc1 | – | 2.53% (inactive)
CCCCC(C#N)(Cn1cncn1)c1ccc(Cl)cc1 (centres undefined) | inactive | –
Cc1ccccc1N | inactive | –
CCCC1CCCCN1 (centres undefined) | – | 4.1% [at 30.3 µM] (inactive)
ClC(Cl)(Cl)c1ccccc1 | inactive | –
CCCCCCCCCCCCBr | – | -0.914% (inactive)
c1ccc2c(c1)Oc1ccccc1O2 | inactive | –
Cc1ccc(N)cc1 | inactive | –
O=C(CCl)CCl | inactive | –
Nc1ccc(Cl)cc1 | inactive | –
O=S(=O)(O)C(F)(F)C(F)(F)C(F)(F)C(F)(F)C(F)(F)C(F)(F)F | – | -16.2% (inactive)
CC(Cl)C(=O)O (centres undefined) | – | 4.5% (inactive)
c1ccc2c(c1)oc1ccccc12 | inactive | –
CC[C@H](N)c1ccccc1 | – | 0.779% (inactive)
C=CC(=O)OCCO | inactive | –
C=C(C)[C@@H]1CC=C(C=O)CC1 | – | 15.8% (inactive)
CN(CCO)CCO | – | 4.67% (inactive)

Compound | Potency | activity change, negative = cytotoxicity
COc1ccc(N)cc1 | inactive | –
CCCCCCCCCCOC(=O)c1ccccc1C(=O)OCCCCCCCCCC | – | -2.06% (inactive)
COS(=O)(=O)c1ccc(C)cc1 | – | 3.25% (inactive)
CC1(C)CC(=O)CC(C)(C)N1[O] | – | 1.65% (inactive)
CCN(CCO)CCO | – | 1.76% (inactive)
O=C(O)c1ccc(=O)[nH]c1 | – | 9.06% [at 30.3 µM] (inactive)
Nc1ccccc1Cl | – | 4.05% (inactive)
O=C1C(Cl)=C(Cl)C(=O)c2ccccc21 | 14.5 µM (active) | –
CCCCCCOC(=O)c1ccccc1C(=O)OCCCCCC | inactive | –
CCCCOCCOC(C)=O | inactive | –
C1CCC2CCCCC2C1 (centres undefined) | – | -6.8% (inactive)
Cc1cc(-c2ccc(N)c(C)c2)ccc1N | inactive and 4.07 µM (active) | –
CN(C)C(=O)C(c1ccccc1)c1ccccc1 | inactive | –
CC1=C(C(=O)Nc2ccccc2)SCCO1 | inactive | –
Cc1ccccc1CCl | – | 0.988% (inactive)
COC(=O)c1ccccc1N | inactive | –
Cc1ccc(O)c(C)c1 | inactive | –
C#CC(C)(C)NC(=O)c1cc(Cl)cc(Cl)c1 | inactive | –
CCC(C)n1c(=O)[nH]c(C)c(Br)c1=O (centres undefined) | – | 2.2% (inactive)

Experiment: p53 small molecule agonists, cell-based qHTS assay with rat liver microsomes: qHTS cell viability counter screen (AID 1963580); further: nearly all actives have a fitted effect of over 45% in size
Details: p53RE-bla HCT-116 + rat microsomes, ATP viability, 16 h; series mostly up to 66 µM; activity change, negative = cytotoxicity: at the top concentration
Summary of the method: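 In HCT-116 cells carrying a p53 response element-bla reporter, compounds were metabolically activated in situ by rat liver microsomes with NADPH over 16 h. Cell ATP content then served as the cytotoxicity measure.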

Compound | Potency | activity change, negative = cytotoxicity
Nc1ncc([N+](=O)[O-])s1 | inactive | –
Oc1ccccc1-c1ccccc1 | inactive | –
ClCc1ccccc1 | – | -1.94% (inactive)
CCCCC(C#N)(Cn1cncn1)c1ccc(Cl)cc1 (centres undefined) | inactive | –
Cc1ccccc1N | inactive | –
CCCC1CCCCN1 (centres undefined) | – | 3.63% [at 30.3 µM] (inactive)
ClC(Cl)(Cl)c1ccccc1 | inactive | –
CCCCCCCCCCCCBr | – | -11% (inactive)
c1ccc2c(c1)Oc1ccccc1O2 | inactive | –
Cc1ccc(N)cc1 | inactive | –
O=C(CCl)CCl | inactive | –
Nc1ccc(Cl)cc1 | inactive | –
O=S(=O)(O)C(F)(F)C(F)(F)C(F)(F)C(F)(F)C(F)(F)C(F)(F)F | – | 7.19% (inactive)
CC(Cl)C(=O)O (centres undefined) | – | 8.1% (inactive)
c1ccc2c(c1)oc1ccccc12 | – | -2.89% (inactive)
CC[C@H](N)c1ccccc1 | – | -2.63% (inactive)
C=CC(=O)OCCO | inactive | –
C=C(C)[C@@H]1CC=C(C=O)CC1 | – | -5.69% (inactive)
CN(CCO)CCO | – | -6.3% (inactive)

Compound | Potency | activity change, negative = cytotoxicity
COc1ccc(N)cc1 | inactive | –
CCCCCCCCCCOC(=O)c1ccccc1C(=O)OCCCCCCCCCC | – | -0.889% (inactive)
COS(=O)(=O)c1ccc(C)cc1 | – | 1.21% (inactive)
CC1(C)CC(=O)CC(C)(C)N1[O] | – | 0% (inactive)
CCN(CCO)CCO | – | -2.06% (inactive)
O=C(O)c1ccc(=O)[nH]c1 | – | 0.359% [at 30.3 µM] (inactive)
Nc1ccccc1Cl | – | 4.71% (inactive)
O=C1C(Cl)=C(Cl)C(=O)c2ccccc21 | – | -12.7% (inactive)
CCCCCCOC(=O)c1ccccc1C(=O)OCCCCCC | inactive | –
CCCCOCCOC(C)=O | inactive | –
C1CCC2CCCCC2C1 (centres undefined) | – | 4.12% (inactive)
Cc1cc(-c2ccc(N)c(C)c2)ccc1N | inactive | –
CN(C)C(=O)C(c1ccccc1)c1ccccc1 | inactive | –
CC1=C(C(=O)Nc2ccccc2)SCCO1 | inactive | –
Cc1ccccc1CCl | – | -8.6% (inactive)
COC(=O)c1ccccc1N | inactive | –
Cc1ccc(O)c(C)c1 | inactive | –
C#CC(C)(C)NC(=O)c1cc(Cl)cc(Cl)c1 | inactive | –
CCC(C)n1c(=O)[nH]c(C)c(Br)c1=O (centres undefined) | – | -4.15% (inactive)
